Structures are written as SMILES.

In the test the test system is Pseudogymnoascus destructans 20631-21. The experiment in a line: growth activity index (DuctApe, 0 = no growth, 9 = maximal growth) (index 0-9); higher = more fungal growth (less inhibition), active = 0 or less; extreme values may be limits of the assay. The settings on record: temperature: 13 °C, YPD.
The mark [1] stands for this setting: concentration level (1-4, increasing; Biolog proprietary): 1.
Setting [2] is: concentration level (1-4, increasing; Biolog proprietary): 2.
Where [3] appears, read: concentration level (1-4, increasing; Biolog proprietary): 3.
The mark [4] stands for this setting: concentration level (1-4, increasing; Biolog proprietary): 4.
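Further: biolog Phenotype Microarray plates PM21–25, OD595 followed daily over 11 days, growth curves converted to index, mean of two independent experiments.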

With `[Cl][Cu][Cl]` [Cupric chloride] (Biolog plate: PM23), the growth activity index reads like this: under setting [1], 4.33 (inactive); under setting [2], 5.33 (inactive); under setting [3], 6 (inactive); under setting [4], 6 (inactive).

In the case of `CN[C@@H]1[C@@H](O[C@H]2O[C@H](CO)[C@@H](N)[C@H](O)[C@H]2O)OC2C[C@@H](N)[C@@H](O[C@H]3[C@H](O)[C@@H](O)[C@H](N)C[C@@H]3N)OC2[C@@H]1O` (some centres not stated) [Apramycin] (Biolog plate: PM24), the growth activity index runs as follows: under setting [1], 5 (inactive); under setting [2], 4.33 (inactive); under setting [3], 7.67 (inactive); under setting [4], 4.33 (inactive).

Consider `CN(C)C(=O)/N=N/C(=O)N(C)C` [Diamide] (Biolog plate: PM21), for which the growth activity index reads like this: under setting [1], 5.75 (inactive); under setting [2], 5 (inactive); under setting [3], 0 (active); under setting [4], 0 (active).

On to `Cn1c(=O)c2c(ncn2C)n(C)c1=O` [Caffeine] (Biolog plate: PM22), for which the growth activity index was 5 (inactive) under setting [1], 4 (inactive) under setting [2], 0 (active) under setting [3] and 0 (active) under setting [4].

Regarding `COc1ccc2cc3[n+](cc2c1OC)CCc1cc2c(cc1-3)OCO2` [Berberine Chloride] (Biolog plate: PM24), the growth activity index reads like this: under setting [1], 4 (inactive); under setting [2], 4.67 (inactive); under setting [3], 0.333 (inactive); under setting [4], 0.667 (inactive).

For `On1ccccc1=S` [1-Hydroxypyridine-2-thione (pyrithione)] (Biolog plate: PM21), the growth activity index under setting [1] was 5.25 (inactive), the growth activity index under setting [2] was 4 (inactive), the growth activity index under setting [3] is 4.25 (inactive) and the growth activity index under setting [4] is 2.25 (inactive).

As for `[I-].[K+]` [Potassium iodide] (Biolog plate: PM22), the growth activity index reads like this: under setting [1], 0 (active); under setting [2], 0 (active); under setting [3], 0 (active); under setting [4], 0 (active).

In the case of `C[C@H]1c2cccc(O)c2C(=O)C2=C(O)[C@]3(O)C(=O)C(C(N)=O)=C(O)[C@@H](N(C)C)[C@@H]3[C@@H](O)[C@@H]21` [Doxycycline] (Biolog plate: PM23), the growth activity index under setting [1] was 4.67 (inactive), the growth activity index under setting [2] is 5 (inactive), the growth activity index under setting [3] is 5.33 (inactive) and the growth activity index under setting [4] was 6 (inactive).

Regarding `c1ccc(-c2nn(-c3ccccc3)[n+](-c3cccc4ccccc34)n2)cc1` [Tetrazolium violet] (Biolog plate: PM25), the growth activity index is, setting by setting: under setting [1], 4.33 (inactive); under setting [2], 3 (inactive); under setting [3], 0 (active); under setting [4], 2 (inactive).

Regarding `CO/N=C(\C(=O)N[C@@H]1C(=O)N2C(C(=O)O)=C(CSc3nc(=O)c(O)nn3C)CS[C@H]12)c1csc(N)n1` [Ceftriaxone] (Biolog plate: PM22), the growth activity index reads like this: under setting [1], 2 (inactive); under setting [2], 0 (active); under setting [3], 0 (active); under setting [4], 0 (active).

Consider `[F-].[Na+]` [Sodium Fluoride] (Biolog plate: PM24), for which the growth activity index under setting [1] is 4.33 (inactive), the growth activity index under setting [2] was 4.67 (inactive), the growth activity index under setting [3] is 5.33 (inactive) and the growth activity index under setting [4] was 4.67 (inactive).

Turning to `Nc1c2ccccc2nc2ccccc12` [9-Aminoacridine] (Biolog plate: PM24), the growth activity index was 5 (inactive) under setting [1], 5.33 (inactive) under setting [2], 7 (inactive) under setting [3] and 9 (inactive) under setting [4].

`O=c1[nH]cc(F)c(=O)[nH]1` [5-Fluorouracil] (Biolog plate: PM25): the growth activity index reads like this: under setting [1], 4.67 (inactive); under setting [2], 5 (inactive); under setting [3], 5.33 (inactive); under setting [4], 6 (inactive).

Consider `NC[C@H]1O[C@H](O[C@H]2[C@H](O)[C@@H](O[C@H]3O[C@H](CO)[C@@H](O)[C@H](N)[C@H]3O)[C@H](N)C[C@@H]2N)[C@H](N)C[C@@H]1O` [Tobramycin] (Biolog plate: PM25), for which the growth activity index under setting [1] is 5 (inactive), the growth activity index under setting [2] was 5 (inactive), the growth activity index under setting [3] was 5 (inactive) and the growth activity index under setting [4] is 1 (inactive).

For `O=C(O)CC(O)C(=O)O` (configuration not stated) [Malic acid] (Biolog plate: PM25), the growth activity index was 4 (inactive) under setting [1], 5 (inactive) under setting [2], 2.67 (inactive) under setting [3] and 1.33 (inactive) under setting [4].

Turning to `NC[C@H]1O[C@H](O[C@H]2[C@H](O)[C@@H](O[C@H]3O[C@H](CO)[C@@H](O)[C@H](N)[C@H]3O)[C@H](N)C[C@@H]2N)[C@H](O)[C@@H](O)[C@@H]1O` [Kanamycin] (Biolog plate: PM25), the growth activity index was 5 (inactive) under setting [1], 5 (inactive) under setting [2], 5 (inactive) under setting [3] and 4.33 (inactive) under setting [4].

For `CCCCCCCCCCCC[N+](C)(C)C` [Dodecyltrimethyl ammonium bromide] (Biolog plate: PM21), the growth activity index by setting is: under setting [1], 4.25 (inactive); under setting [2], 0 (active); under setting [3], 0 (active); under setting [4], 1 (inactive).

`O=P(O)(O)OP(=O)(O)O` [Sodium pyrophosphate] (Biolog plate: PM24): the growth activity index is 5.67 (inactive) under setting [1], 4.67 (inactive) under setting [2], 4.67 (inactive) under setting [3] and 4 (inactive) under setting [4].

For `O=[Si](O)O` [Sodium metasilicate] (Biolog plate: PM24), the growth activity index was 4.33 (inactive) under setting [1], 2.67 (inactive) under setting [2], 2.67 (inactive) under setting [3] and 3.33 (inactive) under setting [4].

In the case of `O=C([O-])c1ccccc1.[Na+]` [Sodium Benzoate] (Biolog plate: PM24), the growth activity index under setting [1] is 4 (inactive), the growth activity index under setting [2] is 5 (inactive), the growth activity index under setting [3] was 4.67 (inactive) and the growth activity index under setting [4] is 4.67 (inactive).

For `O=c1[nH]c(=O)n([C@H]2C[C@H](O)[C@@H](CO)O2)cc1F` [Fluorodeoxyuridine] (Biolog plate: PM25), the growth activity index was 4.67 (inactive) under setting [1], 3.67 (inactive) under setting [2], 4.33 (inactive) under setting [3] and 3 (inactive) under setting [4].

In the case of `Cc1cc(N)c2ccccc2[n+]1CCCCCCCCCC[n+]1c(C)cc(N)c2ccccc21` [Dequalinium chloride] (Biolog plate: PM23), the growth activity index is 4 (inactive) under setting [1], 4.67 (inactive) under setting [2], 2 (inactive) under setting [3] and 1 (inactive) under setting [4].

Turning to `CN(C)CCCN1c2ccccc2Sc2ccc(Cl)cc21` [Chlorpromazine] (Biolog plate: PM23), the growth activity index was 5 (inactive) under setting [1], 0 (active) under setting [2], 0 (active) under setting [3] and 2 (inactive) under setting [4].

As to `O=S(=O)([O-])[O-].[Cu+2]` [Copper (II) sulfate] (Biolog plate: PM21), the growth activity index under setting [1] was 6 (inactive), the growth activity index under setting [2] is 6 (inactive), the growth activity index under setting [3] is 6 (inactive) and the growth activity index under setting [4] is 6 (inactive).

For `NNC(=O)c1ccncc1` [Isoniazid] (Biolog plate: PM24), the growth activity index was 5 (inactive) under setting [1], 5 (inactive) under setting [2], 4 (inactive) under setting [3] and 0.333 (inactive) under setting [4].

As for `[Na+].[O]=[V](=[O])[O-]` [Sodium metavanadate] (Biolog plate: PM22), the growth activity index by setting is: under setting [1], 5 (inactive); under setting [2], 4.33 (inactive); under setting [3], 5 (inactive); under setting [4], 3.67 (inactive).

As for `NC(N)=O` [Urea hydrogen peroxide] (Biolog plate: PM22), the growth activity index is 4.67 (inactive) under setting [1], 4 (inactive) under setting [2], 4.67 (inactive) under setting [3] and 4.33 (inactive) under setting [4].

Turning to `O=C(O)CCC(=O)O` [Succinic acid] (Biolog plate: PM25), the growth activity index is, setting by setting: under setting [1], 3.33 (inactive); under setting [2], 3.33 (inactive); under setting [3], 3.67 (inactive); under setting [4], 3 (inactive).
